A selection: hits, their analogues and other compounds. The true share with any hit is near 2.6%.
PAFAH2 inh – inhibitors of human PAFAH2. inhibition, % at 3.39 µM. 0.99% of 340,000 active. Q99487. recombinant PAFAH2, FP-rhodamine activity probe, fluorescence polarization;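 active = inhibition above the mean over all tested compounds plus 3 SD, cut at about 30% in these data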;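 also: inhibitors block probe labeling of enzyme so polarization drops; 0% = enzyme with DMSO and 100% = wells lacking PAFAH2 protein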
PKA-R1A act – PKA-R1A complex activation. P00514+P68181. PKA-R1A dissociation, Cy5-IP20 fluorescence polarization; scaled: DMSO 0%, 113 µM cGMP 100%. activation, % at 11.4 µM. 0.083% of 340,000 active. AID 504707;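 active = percent activation above the mean of all tested compounds plus 3 SD, cut at about 19% in these data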;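 also: higher means more PKAc released from R1A so a rise in polarization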
PAFAH1B2 FP inh – inhibitors of human PAFAH1B2 | P68402 | recombinant PAFAH1B2, FP-rhodamine activity probe, fluorescence polarization | inhibition, % at 3.39 µM | 1.2% of 340,000 active;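 active = inhibition above the mean of all tested compounds plus 3 SD, cut at about 24% in these data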;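 also: 0% = enzyme with DMSO and 100% = wells lacking PAFAH1B2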
PAFAH1B3 inh – inhibitors of human PAFAH1B3 | recombinant PAFAH1B3, FP-rhodamine probe, fluorescence polarization | inhibition, % at 3.39 µM | AID 492972 | Q15102 | 0.28% of 340,000 active;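 active = inhibition above the screen-wide average of all tested compounds plus 3 SD, cut at about 25% in these data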;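 also: 0% = enzyme with DMSO only and 100% = wells lacking PAFAH1B3 protein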
PKA-R2B act – activates the human PKA-R2B holoenzyme complex; P22694+P31323; PKA-R2B holoenzyme dissociation, Cy5-IP20 fluorescence polarization; R2B truncated from residue 108, S112A mutant; 0% DMSO only, 100% 113 µM cGMP; activation, % at 11.4 µM; 0.079% of 340,000 active; AID 504700;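 active = activation above a cutoff set at the mean over all compounds plus 3 SD, cut at about 18% in these data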;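 also: higher means more holoenzyme dissociation and a rise in polarization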
pPAFAH inh – pPAFAH (human) enzyme inhibition | inhibition, % at 3.39 µM | Q13093 | recombinant pPAFAH, FP-rhodamine probe fluorescence polarization | 1.5% of 330,000 active;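 active = inhibition above the mean inhibition across the screen plus 3 SD, cut at about 25% in these data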;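 also: inhibitors block binding of the rhodamine activity-based probe so polarization drops; 0% = enzyme with DMSO and 100% = wells lacking pPAFAH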
Target sequence (Q13093 whole entry, looked up): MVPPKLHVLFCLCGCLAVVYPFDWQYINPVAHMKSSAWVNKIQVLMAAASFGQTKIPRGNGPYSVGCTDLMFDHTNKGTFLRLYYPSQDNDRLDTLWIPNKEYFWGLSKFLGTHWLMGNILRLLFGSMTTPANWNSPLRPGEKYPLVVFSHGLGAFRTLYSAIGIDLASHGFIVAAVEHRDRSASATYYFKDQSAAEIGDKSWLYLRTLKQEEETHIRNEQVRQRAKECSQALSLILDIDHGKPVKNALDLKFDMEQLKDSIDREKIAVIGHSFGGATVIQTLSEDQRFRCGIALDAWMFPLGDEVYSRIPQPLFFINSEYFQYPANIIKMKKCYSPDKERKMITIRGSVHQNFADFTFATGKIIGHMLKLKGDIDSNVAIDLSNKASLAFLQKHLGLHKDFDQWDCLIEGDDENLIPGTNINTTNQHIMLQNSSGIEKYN
PAFAH2 FP conf – PAFAH2 (human) inhibition, confirmed; shares compounds with PAFAH2 inh; recombinant PAFAH2, FP-rhodamine activity probe, fluorescence polarization; inhibition, % at 3.39 µM; 65% of 2,300 active; AID 493030;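 active = mean inhibition over three repeats above a set limit taken from the earlier primary screen, cut at about 30% in these data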;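 also: inhibitor blocks binding of rhodamine activity probe so polarization falls; 0% = enzyme with DMSO and 100% = wells lacking PAFAH2 protein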
Starred values were filed as active, the others as inactive; nt = no result shown.

SMILES	PAFAH2 inh	PKA-R1A act	PAFAH1B2 FP inh	PAFAH1B3 inh	PKA-R2B act	pPAFAH inh	PAFAH2 FP conf
O=C(NCCCCl)C1CC(=O)N(CCc2ccc(F)cc2)C1 (configuration not stated)	12	2	-2	5	0	7	nt
Cc1ccc(Nc2nc(N)nc(CSC(=S)N3CCOCC3)n2)c(C)c1	46*	0	0	-4	-3	2	42*
Cc1ccc(NC(=O)COC(=O)/C=C/c2ccccc2)cc1S(=O)(=O)N1CCOCC1	58*	11	1	-4	6	-1	34*
COC(=O)c1c(-c2c(Cl)cccc2Cl)noc1NC(=O)NN1CCCCC1	75*	-7	5	5	-4	15	68*
COc1ccccc1/C=C/c1nc2ccc(OC(C)=O)cc2c(=O)o1	78*	6	2	9	1	13	67*
CC(=O)Nc1ccc(S(=O)(=O)NCC(=O)N2CCN(S(=O)(=O)c3cccs3)CC2)cc1	3	-14	11	10	-5	-2	nt
Cc1oc(-c2ccccc2)nc1C(=O)Nc1nccs1	32*	2	4	3	-2	7	1
Cc1ccc([C@H]2C[C@H](n3cc(C4CC4)nn3)[C@@H](O)CN2C(=O)c2cccs2)cc1	nt	-7	nt	nt	-2	nt	nt
CSc1cccc(N2CC(C(=O)N3CCN(S(=O)(=O)c4ccccc4Cl)CC3)CC2=O)c1 (configuration not stated)	-3	3	4	5	-1	-2	nt
Cc1ccc(C(=O)OCC(=O)Nc2cc(S(=O)(=O)N3CCOCC3)ccc2C)cc1	68*	0	1	3	-2	5	61*
COC(=O)C[C@@H]1C[C@@H]2c3cc(NS(=O)(=O)c4ccccc4)ccc3O[C@@H]2[C@@H](CO)O1	nt	-5	nt	nt	0	nt	nt
Cc1ccc(NC(=O)COC(=O)c2ccc(C)c(S(=O)(=O)N3CCOCC3)c2)cc1	71*	4	5	8	-3	nt	71*
O=C(COC(=O)c1ccc(O)cc1)NC1CCCCCCC1	nt	-2	nt	nt	-1	nt	nt
Cc1ccc(NC(=O)Cc2ccccc2Cl)cc1S(=O)(=O)N(C)C	6	4	-6	0	8	2	nt
CN1CC(=O)N(CC(=O)Nc2cccc3ccccc23)C1=O	0	1	2	4	-3	4	nt
CC(C)OC(=O)c1ccc(NC(=O)C2C3CC4OC(=O)C2C4C3)cc1 (configuration not stated)	2	-2	5	7	-6	-3	nt
CCCc1nn2c(=O)cc(O)nc2s1	5	3	-2	0	0	-5	nt
CC1=NOC(=O)/C1=C\c1ccc(-c2cccc(Cl)c2)o1	31*	-6	9	8	2	7	23
O=S(=O)(Nc1ccc(F)cc1)c1ccc(S(=O)(=O)N2CCOCC2)cc1	4	-4	9	10	6	7	nt
COc1ccc(-n2nc(N)c3c(=O)oc(N(C)C)nc32)cc1	54*	-7	2	1	-10	18	45*
Cc1cc(C)cc(C(=O)OCC(=O)NC2CCCC2)c1	43*	-14	-1	2	-2	2	23
CCCC1=C(C(=O)OCC)C(c2ccc(O)cc2)n2ncnc2N1 (configuration not stated)	0	2	8	9	-1	4	nt
CC(NC(=O)COC(=O)C1CC1C)c1ccccc1 (configuration not stated)	33*	-1	-3	11	-6	4	30*
O=C(COC(=O)c1ccc(Cl)c(S(=O)(=O)N2CCCCCC2)c1)Nc1ccccc1	44*	-2	-10	-21	-1	17	31*
COc1ccc(/C=C/C(=O)OCC(=O)NCC2CCCO2)cc1 (configuration not stated)	37*	-12	4	7	-6	4	30*
SMILES	PAFAH2 inh	PKA-R1A act	PAFAH1B2 FP inh	PAFAH1B3 inh	PKA-R2B act	pPAFAH inh	PAFAH2 FP conf
O=C(COC(=O)c1cc2ccccc2cc1O)NC1CCCCC1	48*	3	3	5	-1	8	33*
N/C(Cc1ccc(Cl)cc1Cl)=N\OC(=O)c1ccccc1	78*	-2	5	5	-8	2	78*
COc1ccc(S(=O)(=O)N2CCCOC2CNC(=O)C(=O)NCc2ccccc2C)cc1 (configuration not stated)	nt	6	nt	nt	1	nt	nt
Cc1nc(C)c(C(=O)OCC(=O)NCc2ccccc2Cl)s1	70*	4	3	5	-4	12	63*
CC(C)(C)OC(=O)N[C@H]1C=C[C@@H](OC(=O)CC(=O)OCC(F)(F)F)C1	-2	2	2	1	3	5	nt
O=C1/C(=C/C=C/c2ccccc2)Oc2c1ccc(O)c2CN1CCN(CCO)CC1	17	7	-3	3	10	7	nt
O=C(COC(=O)c1ccc(Cl)s1)c1ccc[nH]1	13	-3	-7	7	2	9	nt
O=c1oc(-c2cccc(Cl)c2)nc2c1cnn2-c1ccccc1	70*	5	-3	6	-5	20	52*
CCc1ccc(NC(=O)c2noc3c2CCC3)cc1	31*	-3	8	4	1	12	10
O=C(Nc1ccc(S(=O)(=O)Nc2ncccn2)cc1)c1ccccc1NS(=O)(=O)c1ccc(Cl)cc1	50*	1	3	3	0	5	50*
CC1CCCC(NC(=O)COC(=O)c2ccc(Cl)nc2)C1C (configuration not stated)	33*	-6	0	-7	-13	1	24
COc1ccc(S(=O)(=O)Nc2cccc3c2O[C@@H](CN(C)CC2CC2)[C@@H](C)CN([C@@H](C)CO)C3=O)cc1	1	-4	6	6	4	4	nt
COc1ccc(S(=O)(=O)N2CCOCC2)cc1NC(=O)Cc1ccccc1Cl	60*	-1	1	4	-7	8	55*
Cc1ccc(C(=O)OCC(=O)c2ccc[nH]2)s1	35*	3	5	6	-1	11	31*
CCCCN(C(=O)c1cccc(-n2cnnn2)c1)c1c(N)n(CCCC)c(=O)[nH]c1=O	nt	-9	nt	nt	13	nt	nt
O=C1c2c(O)ccc(O)c2C(=O)c2c(NCCNCCO)ccc(NCCNCCO)c21	0	-21	3	4	-17	4	nt
